Laboratory results from PubChem BioAssay AID1159580 (chemical genetic matrix, 2015).
“And” between values parts separate entries of the source, which are not always exact repeats. Equal entries are not always repeated. Among all 5,500 compounds or so, about 2,000 (36%) were called active. Not shown: some 18% with an inconclusive outcome. Rule as the data show it: active = normalized growth mostly below about 0.91 (no sharp cut-off); inconclusive = no clear call, values can overlap the other calls; inactive = mostly above about 0.92. Some of the results follow.

Assay: chemical genetic growth profiling, strain panel (AID 1159580);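 also: tested at 20 µM; growth read once vehicle control cultures reached saturation at 30 °C; 1 = growth at the plate median or of vehicle wells; lower values mean less growth of the strain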
Conditions: growth OD

Measured: normalized growth

COCCc1ccc(OCC(O)CNC(C)C)cc1 (stereo unspecified)
inactive: S. cerevisiae deletion strains, locus YJR075W, strain HOC1, active compounds read low 1.01 | S. cerevisiae deletion strains, locus YKL009W, strain mrt4, active compounds read low 1 | S. cerevisiae deletion strains, locus YKL068W, active compounds read low 1.01 | S. cerevisiae deletion strains, locus YKL085W, strain MDH1 (second series), active compounds read low 0.998 | S. cerevisiae deletion strains, locus YKL085W, strain MDH1, active compounds read low 0.998 | S. cerevisiae deletion strains, locus YKL160W, strain elf1, active compounds read low 0.98 | S. cerevisiae deletion strains, locus YKL190W, strain CNB1, active compounds read low 1.01 | S. cerevisiae deletion strains, locus YKR001C, strain vps1, active compounds read low 0.999 | S. cerevisiae deletion strains, locus YKR026C, strain gcn3, active compounds read low 1 | S. cerevisiae deletion strains, locus YKR091W, strain srl3, active compounds read low 0.988 | S. cerevisiae deletion strains, locus YLL001W, strain dnm1, active compounds read low 0.935 | S. cerevisiae deletion strains, locus YLL026W, active compounds read low 0.99 | S. cerevisiae deletion strains, locus YLL041C, strain sdh2, active compounds read low 1 | S. cerevisiae deletion strains, locus YLR027C, strain aat2, active compounds read low 1.02 | S. cerevisiae deletion strains, locus YLR039C, strain RIC1, active compounds read low 0.989 | S. cerevisiae deletion strains, locus YLR058C, strain SHM2, active compounds read low 1.01 | S. cerevisiae deletion strains, locus YLR102C, strain apc9, active compounds read low 1.01 | S. cerevisiae deletion strains, locus YLR113W, strain HOG1, active compounds read low 1.03 | S. cerevisiae deletion strains, locus YLR221C, strain rsa3, active compounds read low 0.955 | S. cerevisiae deletion strains, locus YLR258W, strain gsy2, active compounds read low 1.01 | S. cerevisiae deletion strains, locus YLR262C, strain YPT6 (second series), active compounds read low 1 | S. cerevisiae deletion strains, locus YLR262C, strain YPT6, active compounds read low 1 | S. cerevisiae deletion strains, locus YLR268W, strain sec22, active compounds read low 1.08 | S. cerevisiae deletion strains, locus YLR320W, strain mms22, active compounds read low 0.977 | S. cerevisiae deletion strains, locus YLR330W, strain CHS5, active compounds read low 1.01 | S. cerevisiae deletion strains, locus YLR342W, strain FKS1 (second series), active compounds read low 1.01 | S. cerevisiae deletion strains, locus YLR342W, strain FKS1, active compounds read low 0.993 | S. cerevisiae deletion strains, locus YLR357W, strain rsc2, active compounds read low 0.973 | S. cerevisiae deletion strains, locus YLR370C, strain arc18, active compounds read low 0.99 | S. cerevisiae deletion strains, locus YLR371W, strain rom2, active compounds read low 1.01 | S. cerevisiae deletion strains, locus YLR384C, strain iki3, active compounds read low 0.991 | S. cerevisiae deletion strains, locus YLR418C, strain cdc73, active compounds read low 0.986 | S. cerevisiae deletion strains, locus YML016C, strain PPZ1, active compounds read low 1.01 | S. cerevisiae deletion strains, locus YML032C, strain rad52, active compounds read low 1.03 | S. cerevisiae deletion strains, locus YML120C, strain ndi1, active compounds read low 0.942 | S. cerevisiae deletion strains, locus YML124C, strain tub3, active compounds read low 1.01 | S. cerevisiae deletion strains, locus YMR058W, strain fet3, active compounds read low 0.989 | S. cerevisiae deletion strains, locus YMR078C, strain ctf18, active compounds read low 1.01 | S. cerevisiae deletion strains, locus YMR125W, strain sto1, active compounds read low 0.97 | S. cerevisiae deletion strains, locus YMR129W, active compounds read low 0.996 | S. cerevisiae deletion strains, locus YMR205C, strain PFK2, active compounds read low 0.962 | S. cerevisiae deletion strains, locus YMR223W, strain ubp8, active compounds read low 0.995 | S. cerevisiae deletion strains, locus YMR231W, strain pep5, active compounds read low 0.997 | S. cerevisiae deletion strains, locus YMR263W, strain SAP30, active compounds read low 1.02 | S. cerevisiae deletion strains, locus YMR307W, strain GAS1, active compounds read low 1.02 | S. cerevisiae deletion strains, locus YNL067W, strain RPL9B, active compounds read low 1.02 | S. cerevisiae deletion strains, locus YNL071W, strain lat1, active compounds read low 0.989 | S. cerevisiae deletion strains, locus YNL128W, strain TEP1, active compounds read low 1.01 | S. cerevisiae deletion strains, locus YNL153C, strain GIM3, active compounds read low 1.02 | S. cerevisiae deletion strains, locus YNL175C, strain NOP13, active compounds read low 1.01 | S. cerevisiae deletion strains, locus YNL183C, strain NPR1, active compounds read low 1 | S. cerevisiae deletion strains, locus YNL197C, strain WHI3, active compounds read low 0.984 | S. cerevisiae deletion strains, locus YNL209W, strain ssb2, active compounds read low 0.987 | S. cerevisiae deletion strains, locus YNL224C, strain SQS1, active compounds read low 0.988 | S. cerevisiae deletion strains, locus YNL233W, strain BNI4, active compounds read low 1.01 | S. cerevisiae deletion strains, locus YNL248C, strain rpa49, active compounds read low 0.992 | S. cerevisiae deletion strains, locus YNL250W, strain rad50, active compounds read low 1.01 | S. cerevisiae deletion strains, locus YNL271C, strain bni1, active compounds read low 1.01 | S. cerevisiae deletion strains, locus YNL298W, strain CLA4, active compounds read low 1.02 | S. cerevisiae deletion strains, locus YNL307C, strain MCK1, active compounds read low 1.02 | S. cerevisiae deletion strains, locus YNL322C, strain KRE1 (second series), active compounds read low 0.98 | S. cerevisiae deletion strains, locus YNL322C, strain KRE1, active compounds read low 1 and 0.99 | S. cerevisiae deletion strains, locus YNR049C, strain mso1, active compounds read low 0.978 | S. cerevisiae deletion strains, locus YNR052C, strain pop2, active compounds read low 1.01 | S. cerevisiae deletion strains, locus YOL006C, strain TOP1, active compounds read low 1.07 | S. cerevisiae deletion strains, locus YOL012C, strain htz1 0.79 | S. cerevisiae deletion strains, locus YOL147C, strain pex11, active compounds read low 1.01 | S. cerevisiae deletion strains, locus YOR001W, strain rrp6, active compounds read low 1.03 | S. cerevisiae deletion strains, locus YOR061W, strain CKA2, active compounds read low 1.01 | S. cerevisiae deletion strains, locus YOR069W, strain VPS5, active compounds read low 1.01 | S. cerevisiae deletion strains, locus YOR070C, strain gyp1, active compounds read low 0.995 | S. cerevisiae deletion strains, locus YOR080W, strain dia2, active compounds read low 0.985 | S. cerevisiae deletion strains, locus YOR083W, strain WHI5 (second series), active compounds read low 0.999 | S. cerevisiae deletion strains, locus YOR083W, strain WHI5, active compounds read low 0.981 | S. cerevisiae deletion strains, locus YOR106W, strain vam3, active compounds read low 0.957 | S. cerevisiae deletion strains, locus YOR136W, strain idh2, active compounds read low 1.01 | S. cerevisiae deletion strains, locus YOR144C, strain elg1, active compounds read low 1.01 | S. cerevisiae deletion strains, locus YOR184W, strain ser1, active compounds read low 1.02 | S. cerevisiae deletion strains, locus YOR231W, strain MKK1, active compounds read low 1.03 | S. cerevisiae deletion strains, locus YOR265W, strain rbl2, active compounds read low 0.995 | S. cerevisiae deletion strains, locus YOR270C, strain vph1, active compounds read low 0.975 | S. cerevisiae deletion strains, locus YOR290C, strain snf2, active compounds read low 0.91 | S. cerevisiae deletion strains, locus YOR316C, strain cot1, active compounds read low 1.01 | S. cerevisiae deletion strains, locus YPL051W, strain arl3, active compounds read low 1 | S. cerevisiae deletion strains, locus YPL055C, strain LGE1, active compounds read low 0.989 and 1.01 | S. cerevisiae deletion strains, locus YPL078C, strain atp4, active compounds read low 0.978 | S. cerevisiae deletion strains, locus YPL106C, strain sse1, active compounds read low 0.971 | S. cerevisiae deletion strains, locus YPL240C, strain hsp82, active compounds read low 0.992 | S. cerevisiae deletion strains, locus YPL241C, strain CIN2, active compounds read low 1 and 0.974 | S. cerevisiae deletion strains, locus YPL256C, strain CLN2, active compounds read low 1.1 | S. cerevisiae deletion strains, locus YPR119W, strain clb2, active compounds read low 1.02 | S. cerevisiae deletion strains, locus YPR141C, strain kar3, active compounds read low 1.02 | S. cerevisiae deletion strains, locus YPR163C, strain tif3, active compounds read low 1.02 | S. cerevisiae deletion strains, locus YPR167C, strain met16, active compounds read low 1.01 | S. cerevisiae deletion strains, strain wtn01, active compounds read low 1.05 | S. cerevisiae strains, strain wild type, active compounds read low 1.01
